Columns and labels:
Test in all cases: DAPPL (digital affinity profiling via proximity ligation, sequencing); 10 mM Tris-HCl pH 7.5, 50 mM NaCl, 1 mM DTT, 4% glycerol, room temperature, 30 min; GST-TFs on glutathione beads, 16-mer random dsDNA library, 0.1% formaldehyde crosslink after washing; high values mean tight binding
FEV = target: T1, FEV (Homo sapiens, UniProt Q99581 1-238); settings: protein: recombinant; tags: N-terminal GST; dsDNA, one strand shown
T1 sequence: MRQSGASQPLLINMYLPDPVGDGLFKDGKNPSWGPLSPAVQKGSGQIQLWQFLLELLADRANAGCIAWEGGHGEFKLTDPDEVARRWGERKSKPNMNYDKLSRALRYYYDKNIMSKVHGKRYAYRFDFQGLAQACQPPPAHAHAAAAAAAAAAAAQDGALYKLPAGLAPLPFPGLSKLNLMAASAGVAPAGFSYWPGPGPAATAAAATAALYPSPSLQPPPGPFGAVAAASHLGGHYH
Summary of the method: (§1)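 Binding signal is given per hexamer as its read frequency for a factor divided by its frequency in the tag-only sample. GST-fused human transcription factors were expressed in yeast, captured on glutathione beads, barcoded with DNA and pooled with that sample, then incubated with 200 nmole of a 16-mer random double-stranded DNA library in Tris/NaCl/DTT/glycerol buffer for 30 min at room temperature. The pools were then washed, crosslinked, proximity-ligated, amplified by PCR and sequenced on an Illumina NextSeq500.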

ETV5 = ETV5 (Homo sapiens, UniProt P41161 1-510); settings: protein: recombinant; tags: N-terminal GST; dsDNA, one strand shown
Summary of the method: as §1

HSF1 = HSF1 (Homo sapiens, UniProt Q00613 1-529); settings: protein: recombinant; tags: N-terminal GST; chain copies: 3; dsDNA, one strand shown
Summary of the method: as §1

SPIC = target: T2, SPIC (Homo sapiens, UniProt Q8N5J4 1-248); settings: protein: recombinant; tags: N-terminal GST; dsDNA, one strand shown
T2 sequence: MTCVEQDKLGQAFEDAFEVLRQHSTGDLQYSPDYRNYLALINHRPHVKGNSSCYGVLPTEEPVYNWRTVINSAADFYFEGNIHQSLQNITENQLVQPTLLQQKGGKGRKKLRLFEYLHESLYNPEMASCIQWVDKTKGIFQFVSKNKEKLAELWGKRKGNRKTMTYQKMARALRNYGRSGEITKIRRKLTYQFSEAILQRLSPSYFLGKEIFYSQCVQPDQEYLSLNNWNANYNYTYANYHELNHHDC
Summary of the method: as §1

ELF4 = ELF4 (Homo sapiens, UniProt Q99607 1-663); settings: protein: recombinant; tags: N-terminal GST; dsDNA, one strand shown
Summary of the method: as §1

ELK4 = target: T3, ELK4 (Homo sapiens, UniProt P28324-2 1-405); settings: protein: recombinant; tags: N-terminal GST; dsDNA, one strand shown
T3 sequence: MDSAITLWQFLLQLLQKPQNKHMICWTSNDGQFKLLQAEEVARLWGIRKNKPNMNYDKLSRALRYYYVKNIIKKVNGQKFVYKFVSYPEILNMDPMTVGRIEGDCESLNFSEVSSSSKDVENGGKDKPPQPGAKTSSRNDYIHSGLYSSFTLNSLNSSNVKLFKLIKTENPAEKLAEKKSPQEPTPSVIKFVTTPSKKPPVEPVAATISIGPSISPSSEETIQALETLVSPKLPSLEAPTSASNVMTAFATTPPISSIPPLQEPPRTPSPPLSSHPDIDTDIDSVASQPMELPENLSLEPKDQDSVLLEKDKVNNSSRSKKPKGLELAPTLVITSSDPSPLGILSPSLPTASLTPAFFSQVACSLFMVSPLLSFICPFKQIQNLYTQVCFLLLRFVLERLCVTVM
Summary of the method: as §1

ETV2 = target: T4, ETV2 (Homo sapiens, UniProt O00321 1-342); settings: protein: recombinant; tags: N-terminal GST; dsDNA, one strand shown
T4 sequence: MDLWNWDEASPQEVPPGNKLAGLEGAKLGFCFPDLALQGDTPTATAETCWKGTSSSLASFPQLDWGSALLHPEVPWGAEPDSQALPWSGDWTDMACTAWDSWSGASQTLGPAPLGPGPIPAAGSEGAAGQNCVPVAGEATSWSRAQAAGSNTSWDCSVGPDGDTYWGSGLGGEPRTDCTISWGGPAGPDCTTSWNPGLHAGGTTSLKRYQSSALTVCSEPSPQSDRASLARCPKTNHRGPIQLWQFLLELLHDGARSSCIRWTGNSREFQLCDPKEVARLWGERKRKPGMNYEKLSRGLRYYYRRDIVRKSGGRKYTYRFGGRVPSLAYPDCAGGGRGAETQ
Summary of the method: as §1

ELF3 = target: T5, ELF3 (Homo sapiens, UniProt P78545 1-371); settings: protein: recombinant; tags: N-terminal GST; dsDNA, one strand shown
T5 sequence: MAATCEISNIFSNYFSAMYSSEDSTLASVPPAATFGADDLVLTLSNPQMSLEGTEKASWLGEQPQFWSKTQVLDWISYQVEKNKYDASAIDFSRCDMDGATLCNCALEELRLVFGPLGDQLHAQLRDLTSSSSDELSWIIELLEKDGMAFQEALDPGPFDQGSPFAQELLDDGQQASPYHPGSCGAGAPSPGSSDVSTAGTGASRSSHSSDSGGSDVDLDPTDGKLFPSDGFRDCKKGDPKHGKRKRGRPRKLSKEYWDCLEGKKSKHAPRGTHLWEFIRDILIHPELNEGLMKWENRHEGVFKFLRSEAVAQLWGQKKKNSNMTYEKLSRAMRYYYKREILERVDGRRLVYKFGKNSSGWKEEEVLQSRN
Summary of the method: as §1

CRX = CRX (Homo sapiens, UniProt O43186 1-299); settings: protein: recombinant; tags: N-terminal GST; dsDNA, one strand shown
Summary of the method: as §1

ETV1 = ETV1 (Homo sapiens, UniProt P50549 1-477); settings: protein: recombinant; tags: N-terminal GST; dsDNA, one strand shown
Summary of the method: as §1

ERF = target: T6, ERF (Homo sapiens, UniProt P50548 1-548); settings: protein: recombinant; tags: N-terminal GST; dsDNA, one strand shown
T6 sequence: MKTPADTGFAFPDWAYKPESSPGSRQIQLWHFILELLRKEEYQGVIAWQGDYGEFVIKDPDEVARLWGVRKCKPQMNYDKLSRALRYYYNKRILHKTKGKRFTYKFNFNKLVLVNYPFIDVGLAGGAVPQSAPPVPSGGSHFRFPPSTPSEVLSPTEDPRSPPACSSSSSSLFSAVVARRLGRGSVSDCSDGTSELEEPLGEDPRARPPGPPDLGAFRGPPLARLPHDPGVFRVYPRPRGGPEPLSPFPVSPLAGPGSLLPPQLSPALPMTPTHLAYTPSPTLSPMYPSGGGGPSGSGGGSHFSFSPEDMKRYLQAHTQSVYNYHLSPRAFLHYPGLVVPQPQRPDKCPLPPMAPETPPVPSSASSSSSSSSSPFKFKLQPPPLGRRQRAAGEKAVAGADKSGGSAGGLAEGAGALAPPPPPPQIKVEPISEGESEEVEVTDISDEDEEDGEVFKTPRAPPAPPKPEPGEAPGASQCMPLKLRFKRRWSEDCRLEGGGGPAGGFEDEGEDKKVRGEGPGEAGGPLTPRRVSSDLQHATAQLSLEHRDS
Summary of the method: as §1

ETV3L = target: T7, ETV3L (Homo sapiens, UniProt Q6ZN32 1-361); settings: protein: recombinant; tags: N-terminal GST; dsDNA, one strand shown
T7 sequence: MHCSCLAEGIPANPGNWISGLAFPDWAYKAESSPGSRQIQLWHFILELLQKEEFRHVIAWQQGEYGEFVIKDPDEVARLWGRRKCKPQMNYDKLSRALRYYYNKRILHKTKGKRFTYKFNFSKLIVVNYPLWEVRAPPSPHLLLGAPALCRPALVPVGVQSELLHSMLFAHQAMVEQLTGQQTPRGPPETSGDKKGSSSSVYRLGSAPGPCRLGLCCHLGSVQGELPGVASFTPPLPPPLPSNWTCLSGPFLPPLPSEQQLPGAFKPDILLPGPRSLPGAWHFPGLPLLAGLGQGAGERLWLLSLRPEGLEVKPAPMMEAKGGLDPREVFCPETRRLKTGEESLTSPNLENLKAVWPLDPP
Summary of the method: as §1

ETS2 = target: T8, ETS2 (Homo sapiens, UniProt P15036 1-469); settings: protein: recombinant; tags: N-terminal GST; dsDNA, one strand shown
T8 sequence: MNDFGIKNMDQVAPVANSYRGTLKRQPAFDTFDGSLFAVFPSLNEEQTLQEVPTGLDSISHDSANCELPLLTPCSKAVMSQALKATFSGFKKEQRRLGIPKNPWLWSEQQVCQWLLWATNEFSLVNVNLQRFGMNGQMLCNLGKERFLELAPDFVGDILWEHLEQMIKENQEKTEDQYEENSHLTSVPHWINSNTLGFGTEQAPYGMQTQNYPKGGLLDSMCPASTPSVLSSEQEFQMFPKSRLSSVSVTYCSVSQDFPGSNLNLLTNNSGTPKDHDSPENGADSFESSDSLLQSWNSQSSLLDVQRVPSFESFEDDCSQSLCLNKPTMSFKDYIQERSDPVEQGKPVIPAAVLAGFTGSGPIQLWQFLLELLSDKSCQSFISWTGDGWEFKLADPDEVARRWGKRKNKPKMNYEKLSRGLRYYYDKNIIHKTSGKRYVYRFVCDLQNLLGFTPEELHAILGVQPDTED
Summary of the method: as §1

SPDEF = target: T9, SPDEF (Homo sapiens, UniProt O95238 1-335); settings: protein: recombinant; tags: N-terminal GST; dsDNA, one strand shown
T9 sequence: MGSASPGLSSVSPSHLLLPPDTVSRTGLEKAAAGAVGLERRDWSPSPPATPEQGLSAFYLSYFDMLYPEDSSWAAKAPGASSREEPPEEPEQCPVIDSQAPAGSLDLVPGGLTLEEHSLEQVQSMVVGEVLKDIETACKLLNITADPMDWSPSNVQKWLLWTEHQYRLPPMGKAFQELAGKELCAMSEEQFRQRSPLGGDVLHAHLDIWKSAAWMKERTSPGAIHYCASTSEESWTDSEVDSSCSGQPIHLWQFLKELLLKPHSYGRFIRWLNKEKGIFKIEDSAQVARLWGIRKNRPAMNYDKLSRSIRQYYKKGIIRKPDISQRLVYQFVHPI
Summary of the method: as §1

ETV7 = target: T10, ETV7 (Homo sapiens, UniProt Q9Y603 1-341); settings: protein: recombinant; tags: N-terminal GST; dsDNA, one strand shown
T10 sequence: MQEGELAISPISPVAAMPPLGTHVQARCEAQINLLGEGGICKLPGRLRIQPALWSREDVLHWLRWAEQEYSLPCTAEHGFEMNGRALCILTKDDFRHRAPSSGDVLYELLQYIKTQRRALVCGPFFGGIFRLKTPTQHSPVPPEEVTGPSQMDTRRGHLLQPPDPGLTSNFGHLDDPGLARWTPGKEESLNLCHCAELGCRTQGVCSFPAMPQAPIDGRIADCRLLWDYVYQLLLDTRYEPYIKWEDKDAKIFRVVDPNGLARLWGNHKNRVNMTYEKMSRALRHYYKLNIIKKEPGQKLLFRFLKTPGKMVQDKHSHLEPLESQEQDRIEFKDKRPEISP
Summary of the method: as §1

ELF5 = target: T11, ELF5 (Homo sapiens, UniProt Q9UKW6-2 1-255); settings: protein: recombinant; tags: N-terminal GST; dsDNA, one strand shown
T11 sequence: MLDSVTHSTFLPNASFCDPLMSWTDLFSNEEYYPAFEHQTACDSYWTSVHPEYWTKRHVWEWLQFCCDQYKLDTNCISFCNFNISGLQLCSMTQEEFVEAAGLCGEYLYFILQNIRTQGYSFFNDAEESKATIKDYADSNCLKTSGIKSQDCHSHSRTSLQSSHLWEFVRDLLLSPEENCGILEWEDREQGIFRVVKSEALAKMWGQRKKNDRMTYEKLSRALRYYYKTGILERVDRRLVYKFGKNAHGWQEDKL
Summary of the method: as §1

ETV3 = target: T12, ETV3 (Homo sapiens, UniProt P41162-2 1-143); settings: protein: recombinant; tags: N-terminal GST; dsDNA, one strand shown
T12 sequence: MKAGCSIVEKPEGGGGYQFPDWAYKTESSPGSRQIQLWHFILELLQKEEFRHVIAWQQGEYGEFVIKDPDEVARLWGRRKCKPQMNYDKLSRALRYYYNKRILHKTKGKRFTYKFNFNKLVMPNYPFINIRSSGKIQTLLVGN
Summary of the method: as §1

ETV6 = ETV6 (Homo sapiens, UniProt P41212 1-452); settings: protein: recombinant; tags: N-terminal GST; dsDNA, one strand shown
Summary of the method: as §1

ETV1, sequence (P50549 whole entry): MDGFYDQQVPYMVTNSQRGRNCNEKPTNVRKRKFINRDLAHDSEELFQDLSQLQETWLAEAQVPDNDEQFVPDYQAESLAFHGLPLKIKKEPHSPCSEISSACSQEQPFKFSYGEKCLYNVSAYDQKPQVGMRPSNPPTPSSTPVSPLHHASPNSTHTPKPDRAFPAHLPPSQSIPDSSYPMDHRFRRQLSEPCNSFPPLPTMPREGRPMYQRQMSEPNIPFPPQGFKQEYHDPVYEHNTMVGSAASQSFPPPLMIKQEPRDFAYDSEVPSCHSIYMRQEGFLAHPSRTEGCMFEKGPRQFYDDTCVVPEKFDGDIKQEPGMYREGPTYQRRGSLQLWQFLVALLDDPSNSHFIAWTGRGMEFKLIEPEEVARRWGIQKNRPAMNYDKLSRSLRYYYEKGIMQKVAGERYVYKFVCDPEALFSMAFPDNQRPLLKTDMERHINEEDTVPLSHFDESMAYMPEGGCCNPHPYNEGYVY
CRX, sequence (O43186 whole entry): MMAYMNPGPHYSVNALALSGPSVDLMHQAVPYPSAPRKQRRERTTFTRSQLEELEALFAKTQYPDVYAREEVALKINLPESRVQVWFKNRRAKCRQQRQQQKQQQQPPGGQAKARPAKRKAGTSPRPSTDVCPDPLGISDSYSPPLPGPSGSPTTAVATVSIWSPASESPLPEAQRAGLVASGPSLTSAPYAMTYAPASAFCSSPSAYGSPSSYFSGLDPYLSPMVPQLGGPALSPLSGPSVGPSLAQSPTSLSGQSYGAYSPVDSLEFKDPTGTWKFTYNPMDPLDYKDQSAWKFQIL
HSF1, sequence (Q00613 whole entry): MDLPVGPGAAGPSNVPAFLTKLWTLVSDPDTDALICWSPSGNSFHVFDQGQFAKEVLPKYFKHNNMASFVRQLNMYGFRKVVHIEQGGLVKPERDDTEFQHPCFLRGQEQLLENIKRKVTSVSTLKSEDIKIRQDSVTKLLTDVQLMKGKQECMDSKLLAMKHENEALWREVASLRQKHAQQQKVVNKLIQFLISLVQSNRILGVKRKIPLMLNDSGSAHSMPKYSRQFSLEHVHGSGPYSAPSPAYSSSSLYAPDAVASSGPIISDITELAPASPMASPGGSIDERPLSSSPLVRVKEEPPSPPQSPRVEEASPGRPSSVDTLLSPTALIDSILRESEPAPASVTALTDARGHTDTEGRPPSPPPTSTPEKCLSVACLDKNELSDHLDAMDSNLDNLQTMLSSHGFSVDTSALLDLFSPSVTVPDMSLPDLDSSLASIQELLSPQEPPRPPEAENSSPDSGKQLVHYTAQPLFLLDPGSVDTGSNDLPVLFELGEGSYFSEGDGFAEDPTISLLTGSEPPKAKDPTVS
ELF4, sequence (Q99607 whole entry): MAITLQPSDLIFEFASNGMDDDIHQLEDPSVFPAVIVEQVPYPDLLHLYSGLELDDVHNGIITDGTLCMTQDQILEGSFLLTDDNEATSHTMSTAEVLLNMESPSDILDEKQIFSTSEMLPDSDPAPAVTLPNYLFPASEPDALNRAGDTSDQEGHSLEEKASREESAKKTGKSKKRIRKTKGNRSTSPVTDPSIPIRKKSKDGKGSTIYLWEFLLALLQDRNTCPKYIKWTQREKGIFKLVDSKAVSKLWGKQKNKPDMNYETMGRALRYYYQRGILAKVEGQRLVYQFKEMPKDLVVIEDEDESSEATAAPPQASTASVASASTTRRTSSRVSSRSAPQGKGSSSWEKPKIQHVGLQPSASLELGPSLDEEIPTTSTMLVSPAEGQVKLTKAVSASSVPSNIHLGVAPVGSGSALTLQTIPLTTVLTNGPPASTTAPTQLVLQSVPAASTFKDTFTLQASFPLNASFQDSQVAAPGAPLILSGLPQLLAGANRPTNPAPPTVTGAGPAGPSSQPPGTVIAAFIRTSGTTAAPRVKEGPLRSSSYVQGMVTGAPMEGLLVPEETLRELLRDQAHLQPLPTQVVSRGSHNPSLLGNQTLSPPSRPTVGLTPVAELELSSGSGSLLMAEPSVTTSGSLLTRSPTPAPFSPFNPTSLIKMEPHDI
ETV5, sequence (P41161 whole entry): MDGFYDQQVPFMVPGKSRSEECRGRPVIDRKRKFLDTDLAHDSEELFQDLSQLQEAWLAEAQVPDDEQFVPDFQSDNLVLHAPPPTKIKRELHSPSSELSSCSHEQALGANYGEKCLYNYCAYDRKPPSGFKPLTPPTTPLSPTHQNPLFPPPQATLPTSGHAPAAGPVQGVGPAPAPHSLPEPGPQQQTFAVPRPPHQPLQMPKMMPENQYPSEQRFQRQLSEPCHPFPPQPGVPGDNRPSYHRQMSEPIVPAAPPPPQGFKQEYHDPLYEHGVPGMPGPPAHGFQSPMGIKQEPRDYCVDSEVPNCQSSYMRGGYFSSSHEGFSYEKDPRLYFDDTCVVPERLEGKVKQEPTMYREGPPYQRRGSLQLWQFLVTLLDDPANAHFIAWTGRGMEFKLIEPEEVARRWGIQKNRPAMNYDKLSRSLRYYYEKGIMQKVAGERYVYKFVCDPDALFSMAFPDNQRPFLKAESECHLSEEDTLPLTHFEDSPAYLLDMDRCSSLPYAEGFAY
ETV6, sequence (P41212 whole entry): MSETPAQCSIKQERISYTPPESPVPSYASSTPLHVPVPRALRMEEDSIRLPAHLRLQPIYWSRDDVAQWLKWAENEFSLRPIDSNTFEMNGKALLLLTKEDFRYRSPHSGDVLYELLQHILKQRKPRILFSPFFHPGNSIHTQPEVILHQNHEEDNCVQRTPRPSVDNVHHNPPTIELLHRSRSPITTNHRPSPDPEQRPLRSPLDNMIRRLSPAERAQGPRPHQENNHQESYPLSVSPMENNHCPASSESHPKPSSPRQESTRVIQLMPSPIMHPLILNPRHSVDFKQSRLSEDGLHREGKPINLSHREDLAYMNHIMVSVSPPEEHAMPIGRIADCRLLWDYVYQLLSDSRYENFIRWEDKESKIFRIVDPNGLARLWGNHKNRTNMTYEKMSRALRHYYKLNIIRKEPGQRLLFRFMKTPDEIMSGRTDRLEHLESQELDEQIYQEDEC

TAGCTA
binding signal (FEV): 1.22 fold enrichment (6-mer frequency, TF over GST control) | binding signal (ETV5): 1.24 fold enrichment (6-mer frequency, TF over GST control) | binding signal (HSF1): 1.47 fold enrichment (6-mer frequency, TF over GST control) | binding signal (SPIC): 1.22 fold enrichment (6-mer frequency, TF over GST control) | binding signal (ELF4): 1.28 fold enrichment (6-mer frequency, TF over GST control) | binding signal (ELK4): 1.3 fold enrichment (6-mer frequency, TF over GST control) | binding signal (ETV2): 1.27 fold enrichment (6-mer frequency, TF over GST control) | binding signal (ELF3): 1.17 fold enrichment (6-mer frequency, TF over GST control) | binding signal (CRX): 1.58 fold enrichment (6-mer frequency, TF over GST control) | binding signal (ETV1): 1.27 fold enrichment (6-mer frequency, TF over GST control) | binding signal (ERF): 1.23 fold enrichment (6-mer frequency, TF over GST control) | binding signal (ETV3L): 1.24 fold enrichment (6-mer frequency, TF over GST control) | binding signal (ETS2): 1.28 fold enrichment (6-mer frequency, TF over GST control) | binding signal (SPDEF): 1.08 fold enrichment (6-mer frequency, TF over GST control) | binding signal (ETV7): 1.31 fold enrichment (6-mer frequency, TF over GST control) | binding signal (ELF5): 1.16 fold enrichment (6-mer frequency, TF over GST control) | binding signal (ETV3): 1.18 fold enrichment (6-mer frequency, TF over GST control) | binding signal (ETV6): 1.28 fold enrichment (6-mer frequency, TF over GST control)

Source: paper PMC7862700, “An all-to-all approach to the identification of sequence-specific readers for epigenetic DNA modifications on cytosine”
